Compound activity (PubChem)
A selection: hits, their analogues and other compounds. The true share with any hit is near 19%.
ELG1 repair inh – qHTS screen for small molecules that inhibit ELG1-dependent DNA repair in human embryonic kidney (HEK293T) cells expressing luciferase-tagged ELG1; AID 504467, 2011; actives 2.3% (n = 330,000); HEK293T ELG1-luciferase reporter, luminescence, 16 h; DNA damage induced by 5-fluorouridine; Potency, µM (titrated, usually from 46.1 µM), without a hit: top-dose activity change, negative = inhibition, hits mostly inhibitors; further: potency means the concentration at half of the fitted maximal effect; nearly all actives have a fitted effect of over 55% in size
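HEK293T cells expressing luciferase-tagged ELG1 (2,000/well) received 5-Fluorouridine plus compound or DMSO for 16 hr at 37 °C. Luciferase was read by ONE-Glo luminescence after 30 min at room temperature.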
DT40 TDP1 no CPT – qHTS for Inhibitors of human tyrosyl-DNA phosphodiesterase 1 (TDP1): qHTS in cells in absence of CPT. AID 686978, 2013. Potency, µM (titrated, usually from 46.2 µM), for inactives: at the highest dose activity change, negative = growth inhibition, actives largely listed as inhibitors. actives 15% (n = 420,000). DT40 Tdp1-/- hTDP1 cells, no CPT, ATP luminescence, 48 h; further: potency means the concentration at half of the fitted maximal effect; nearly all actives have a fitted effect of over 55% in size
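No-CPT arm: Tdp1-/-;hTDP1 DT40 cells (400/well) plus compounds, incubated ≥48 hr at 37 °C. Readout CellTiter-Glo luminescence.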
TDP1 cell CPT – qHTS for Inhibitors of human tyrosyl-DNA phosphodiesterase 1 (TDP1): qHTS in cells in presence of CPT; Potency, µM (highest dose often 46.2 µM), without a hit: top-dose activity change, negative = growth inhibition, actives largely listed as inhibitors; chicken DT40 Tdp1-/-;hTDP1 cells + 20 nM CPT, ATP luminescence, 48 h; actives 12% (n = 420,000); further: potency means the concentration at half of the fitted maximal effect; nearly all actives have a fitted effect of over 55% in size
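Cell growth measured by CellTiter-Glo luminescence after a minimum 48 h, 37 C compound exposure with 20 nM CPT in Tdp1-knockout DT40 cells stably expressing hTDP1, seeded 400/well; qHTS titration format.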
IL-1B inflam inh – qHTS for Inhibitors of Inflammasome Signaling: IL-1-beta AlphaLISA Primary Screen. actives 4.7% (n = 360,000). AID 743279, 2014. activity change, % at 57.5 µM. THP-1 LPS/ATP IL-1B secretion, AlphaLISA, 16 h; active compounds read low; in the data active means activity change below about -50%; inconclusive means mostly about -30% to -49%
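THP-1 cells pretreated 1 hr with compounds (up to 57.5 uM final), then stimulated with LPS (250 ng/mL final) plus ATP (1.25 mM final); secreted IL-1B measured by AlphaLISA after 16 hr, decreased signal indicating inhibition.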
Giardia killer – Small Molecules that selectively kill Giardia lamblia: qHTS; activity change, % at 7.66 µM, hits read low; actives 0.15% (n = 340,000); Giardia lamblia trophozoite viability; in the data active means activity change below about -80%; inconclusive means between about -30% and that limit;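 further: parasites exposed to compound for two days anaerobically before the ATP read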
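Anaerobic 48 hrs incubation at 37 deg C of 100 trophozoites/well with test compounds; ATPLite 1-Step luminescence, 15-30 min RT, reports cellular ATP as viability.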
TDP1 block – qHTS Assay for Inhibitors of Tyrosyl-DNA Phosphodiesterase (TDP1); recombinant TDP1, AlphaScreen DNA substrate cleavage; Potency, µM (series often up to 130 µM), without a hit: at the top dose activity change, negative = inhibition, actives largely listed as inhibitors; Tyrosyl-DNA phosphodiesterase 1 (Homo sapiens), Q9NUW8; actives 0.28% (n = 350,000); further: potency means the concentration at half of the fitted maximal effect; nearly all actives have a fitted effect of over 40% in size
Target sequence (Q9NUW8 whole entry, looked up): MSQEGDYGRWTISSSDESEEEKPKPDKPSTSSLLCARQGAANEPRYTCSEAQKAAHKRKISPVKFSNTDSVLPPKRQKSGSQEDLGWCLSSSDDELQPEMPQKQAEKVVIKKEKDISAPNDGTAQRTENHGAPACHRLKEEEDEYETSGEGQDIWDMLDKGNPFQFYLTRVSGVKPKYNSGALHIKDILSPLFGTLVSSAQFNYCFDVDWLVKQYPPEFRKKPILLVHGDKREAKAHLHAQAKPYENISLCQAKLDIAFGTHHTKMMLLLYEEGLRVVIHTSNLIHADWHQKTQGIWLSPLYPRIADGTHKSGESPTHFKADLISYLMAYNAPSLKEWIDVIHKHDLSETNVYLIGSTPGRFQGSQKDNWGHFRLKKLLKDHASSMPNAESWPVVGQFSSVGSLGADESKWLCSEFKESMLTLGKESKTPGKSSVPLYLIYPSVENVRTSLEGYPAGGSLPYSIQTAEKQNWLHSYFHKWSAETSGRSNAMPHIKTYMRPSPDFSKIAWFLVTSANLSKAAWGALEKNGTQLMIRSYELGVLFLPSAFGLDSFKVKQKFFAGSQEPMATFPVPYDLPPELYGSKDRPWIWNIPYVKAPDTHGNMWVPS
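Recombinant human Tdp1 (E. coli-expressed, 1 nM final) preincubated with compounds 15 min at room temperature, then 5'-biotin/3'-phosphotyrosine-FITC DNA substrate (15 nM final) added for 5 min. AlphaScreen beads (10 ug/ml final) added 10 min; cleavage lowers signal.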
An asterisk follows results filed as active; i = inactive; ? = inconclusive; . = no result shown; [ ] = dose if it differs, or a comment. Unless noted, the call rests on the fitted dose curve; in most records, active means well fitted curve in the direction sought with a large enough effect; inconclusive means small, poorly fitted or top-dose-only effect, or another doubt; inactive means no such curve, though single readings can be large; an effect the other way counts as inactive or inconclusive. On the % scale 0 is the no-effect control and ±100 the full control effect.

SMILES | ELG1 repair inh | DT40 TDP1 no CPT | TDP1 cell CPT | IL-1B inflam inh | Giardia killer | TDP1 block
Cc1nc(N/N=C/c2cccnc2)cc(N2CCOCC2)n1 | . | ? | ? | -64.3* | . | .
O=C(Nc1cccc(-c2cnc3ccccc3n2)c1)C1CC(=O)N(c2ccccc2)C1 (stereo unspecified) | ? | 23.1µM* | 20.6µM* | i | 8.7 | 2.7%
Cc1ccccc1C1CC(=O)c2ccccc2C1C (stereo unspecified) | . | ? | ? | 18.4 | 2.1 | .
Cc1ccccc1-c1cc(C(=O)NCc2ccc3c(c2)OCO3)nn1CC1CC(c2cccc([N+](=O)[O-])c2)=NO1 (stereo unspecified) | -26.4% | ? | -7.0% | -13.0 | 0.9 | 3.9%
COc1ccc(C(=O)N2CCCC(c3cc(C(=O)NCc4ccc(F)cc4)no3)C2)cc1 (stereo unspecified) | . | ? | 14.6µM* | -15.7 | . | .
CCOC(=O)N1CCN(S(=O)(=O)c2ccc3c4c(cccc24)C(=O)N3)CC1 | 4.4% | -19.9% | -2.5% | 11.0 | 11.5 | 0.7%
COc1cc(SC)ccc1C(=O)N1CCN(c2ccccc2)CC1 | -9.4% | ? | -9.0% | -80.4* | 42.4 | 0.0%
CCOc1ccc(/C=C/C(=O)c2cccs2)cc1 | . | ? | 26.6µM* | . | . | -9.0%[56.1 µM]
CCN(CC)S(=O)(=O)c1ccc2c(c1)N(CC(=O)Nc1c(C)cc(C)cc1C)C(=O)CS2 | . | ? | ? | . | . | 3.9%
CN(CC(=O)Nc1ccc(Cl)c(Cl)c1)CC(=O)Nc1ccc2c(c1)OCO2 | -12.6% | 4.2% | ? | -56.8* | -8.5 | 1.8%
NC(=S)N/N=C/c1ccccc1OC(=O)c1cc2ccccc2oc1=O | ? | 6.51µM* | ? | -14.6 | -0.7 | 3.5%
Cc1ccccc1CN1C(=O)c2ccccc2Sc2ccc(C(=O)NCc3cccs3)cc21 | . | 23.1µM* | 23.1µM* | . | . | -2.6%
CCn1c(=O)cc(SCC(=O)N2CCCCC2)c2ccccc21 | ? | ? | -24.1% | -12.6 | -4.8 | 2.8%
COc1ccc(CCNc2ncnc3c2cnn3-c2ccc(F)cc2)cc1 | . | ? | ? | . | . | 2.6%
O=C1OCCC1Sc1nnc(-c2ccc(F)cc2)n1Cc1ccccc1 (stereo unspecified) | -3.3% | -1.0% | -24.6% | -2.0 | -4.1 | 5.9%
COCCCN1C(=O)C(CC(=O)NCCCN(C)C)CC(C(=O)N2CCCCCC2)=C1C (stereo unspecified) | . | -10.2% | -4.3% | 20.8 | . | .
CN(C)c1ccc(-c2ccnc3c2CC(C)(C(=O)NCC2CCOCC2)O3)cc1 (stereo unspecified) | . | 13µM* | 16.4µM* | 0.0 | . | .
CC[n+]1c(/C=C/c2ccc(OC(C)=O)c(OC)c2)ccc2ccccc21 | ? | 18.4µM* | 16.4µM* | -85.2* | 7.2 | .
COc1ccc(CCNCCN2CCOCC2)cc1 | -5.6% | -14.0% | 2.7% | 5.8 | -17.2 | .
CCc1ccc(OCC(=O)N/N=C/c2cc([N+](=O)[O-])ccc2N2CCOCC2)cc1 | -16.6% | ? | ? | -15.5 | ? | 2.3%
Cc1ccc([N+](=O)[O-])cc1-c1ccc(/C=N/NC(=O)c2cc3c(ccc4ccccc43)o2)o1 | -5.9% | 8.2µM* | ? | 1.9 | -17.3 | 3.4%
OCCN1CCN(CCCN2c3ccccc3C=Cc3ccccc32)CC1 | . | 5.96µM* | 8.41µM* | . | . | 13.4%
COc1cccc(-c2nnc3n2N=C(c2cc(OC)ccc2OC)CS3)c1 | 18.4µM* | 14.6µM* | ? | ? | 18.8 | 4.3%
CN1CCCC(CC2c3ccccc3Sc3ccccc32)C1 (stereo unspecified) | 20.0% | 8.05µM* | ? | -57.5* | -10.0 | .
CCN1CCN(C(=O)Cn2ncc3c4ccccc4n(Cc4c(C)cc(C)cc4C)c3c2=O)CC1 | . | 16.4µM* | ? | . | . | 0.0%
